The structures appear in SMILES notation. Counter-ions that a name gives are not always drawn. A value given as a limit tells only on which side of the number the result lay.

The first assay deals with A549-TP53BP1-CLTA. Briefly: lowest phenotypically active concentration; higher = less potent. Conditions: treatment time: 24 h. The gist of the method:
(§1)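 Phenotypic activity depended on meeting both a deviation and a reproducibility criterion. The fifteen gene-edited A549, HepG2 and WPMY1 reporter lines were treated at 0.3, 1, 3 or 9 µM for 24 h, four wells each, then imaged live with features normalised to solvent control wells. Deviation required ≥3 of 4 wells past the 95th percentile of control Euclidean distances, and reproducibility a median replicate Pearson correlation above the 95th percentile of non-replicates.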
`Cc1ccc(NC(=O)c2cccc(C(C)(C)C#N)c2)cc1Nc1ccc2ncn(C)c(=O)c2c1`: the “lowest phenotypically active concentration” value came out at 1 µM.

With `O=C(Nc1ccncc1)c1cc([N+](=O)[O-])ccc1Cl`, the “lowest phenotypically active concentration” value turned out to be 9 µM.

Take `CNC(=O)c1cc(Oc2ccc(NC(=O)Nc3ccc(Cl)c(C(F)(F)F)c3)c(F)c2)ccn1` [regorafenib]: the “lowest phenotypically active concentration” value was found to be 9 µM.

Take `CCC(C)(C)C(=O)O[C@H]1C[C@@H](C)C=C2C=C[C@H](C)[C@H](CC[C@@H]3C[C@@H](O)CC(=O)O3)[C@H]21` [Simvastatin]: the “lowest phenotypically active concentration” value stood at 9 µM.

Turning to `CCN1/C(=C/C(C)=O)Sc2ccc(O)cc21`, the “lowest phenotypically active concentration” value was found to be 9 µM.

Regarding `O=S(=O)(c1cccc2cnccc12)N1CCNCC1`, the “lowest phenotypically active concentration” value stood at 9 µM.

A further assay has as its system A549-TUBA1B-RELA. The assay is described as above. Conditions: treatment time: 24 h. The gist of the method:
as §1
Turning to `CC1(CN2CCC(n3c(=O)[nH]c4ccccc43)CC2)OCc2ccccc2-n2cccc21` (stereo unspecified), the “lowest phenotypically active concentration” value was 9 µM.

As to `CCC(=O)N1CCOc2c(cc(-c3ccc(OC)c(OC)c3)cc2OC[C@H]2CCCN(C)C2)C1`, the “lowest phenotypically active concentration” value stood at 9 µM.

In the case of `Cc1ccc(NC(=O)c2cccc(C(C)(C)C#N)c2)cc1Nc1ccc2ncn(C)c(=O)c2c1`, the “lowest phenotypically active concentration” value was determined as 9 µM.

Consider `Cn1cc(-c2cnc3ccc4ccc(CS(=O)(=O)NCc5ccccn5)cc4c(=O)c3c2)cn1`, for which the “lowest phenotypically active concentration” value is 9 µM.

For `O=C(Nc1ccncc1)c1cc([N+](=O)[O-])ccc1Cl`, the “lowest phenotypically active concentration” value turned out to be 9 µM.

For the compound `Nc1ncnc2c1c(-c1ccc(Oc3ccccc3)cc1)nn2C1CCCC1`, the “lowest phenotypically active concentration” value was 3 µM.

With `O=C(Nc1ccc(CN2CCOCC2)cc1)c1ccc(-c2cccc(Cl)c2)o1`, the “lowest phenotypically active concentration” value is 9 µM.

Consider `O=C(/C=C/c1ccc2ccccc2n1)c1ccncc1`, for which the “lowest phenotypically active concentration” value is 9 µM.

For `CNCC[C@H](Oc1cccc2ccccc12)c1cccs1` [duloxetine], the “lowest phenotypically active concentration” value came to 9 µM.

For `Nc1cc(N)c(N)cc1N` [FAK Inhibitor 14], the “lowest phenotypically active concentration” value turned out to be 3 µM.

With `Fc1ccccc1Nc1nc2nonc2nc1Nc1ccccc1F`, the “lowest phenotypically active concentration” value was found to be 9 µM.

For `COc1cc2nccc(Oc3ccc(NC(=O)C4(C(=O)Nc5ccc(F)cc5)CC4)cc3)c2cc1OC`, the “lowest phenotypically active concentration” value is at most 0.3 µM.

For `CN1c2ccc([N+](=O)[O-])cc2N=C(c2ccc(C(=O)O)cc2)c2cc3c(cc21)C(C)(C)CCC3(C)C`, the “lowest phenotypically active concentration” value amounted to 9 µM.

`CC(C)(C)n1nc(-c2ccc(Cl)cc2)c2c(N)ncnc21`: the “lowest phenotypically active concentration” value is 9 µM.

Regarding `O=S(=O)(c1cccc2cnccc12)N1CCNCC1`, the “lowest phenotypically active concentration” value worked out at 9 µM.

Another assay relates to HepG2-ACTB-RAB5A. The assay is described as above. As to conditions: treatment time: 24 h. A digest of the protocol: as §1
Take `COc1cc(OC)c2c(=O)[nH]c(-c3cc(C)c(OCCO)c(C)c3)nc2c1` [apabetalone]: the “lowest phenotypically active concentration” value worked out at 9 µM.

As to `O=C(CCCCCCC(=O)NO)NO`, the “lowest phenotypically active concentration” value is 9 µM.

For `CC(C)(C)c1ccc(C(O)CCCN2CCC(C(O)(c3ccccc3)c3ccccc3)CC2)cc1` (stereo unspecified) [terfenadine], the “lowest phenotypically active concentration” value was 3 µM.

As for `CCC(=O)N1CCOc2c(cc(-c3ccc(OC)c(OC)c3)cc2OC[C@H]2CCCN(C)C2)C1`, the “lowest phenotypically active concentration” value is 9 µM.

With `CCc1nc(-c2cccc(C)c2)c(-c2ccnc(NC(=O)c3ccccc3)c2)s1`, the “lowest phenotypically active concentration” value is 9 µM.

`Cc1ccc(S(=O)(=O)n2c(N)nc3ccccc32)cc1`: the “lowest phenotypically active concentration” value worked out at 9 µM.

Consider `Cc1ccc(NC(=O)c2cccc(C(C)(C)C#N)c2)cc1Nc1ccc2ncn(C)c(=O)c2c1`, for which the “lowest phenotypically active concentration” value was at most 0.3 µM.

Take `COc1cc2c(cc1OC)-c1c/c(=N/c3c(C)cc(C)cc3C)n(C)c(=O)n1CC2` [Trequinsin hydrochloride]: the “lowest phenotypically active concentration” value amounted to 9 µM.

Regarding `O=C(Nc1ccncc1)c1cc([N+](=O)[O-])ccc1Cl`, the “lowest phenotypically active concentration” value was 9 µM.

Turning to `O=C(/C=C/c1ccc2ccccc2n1)c1ccncc1`, the “lowest phenotypically active concentration” value is 3 µM.

As to `CNC(=O)c1cc(Oc2ccc(NC(=O)Nc3ccc(Cl)c(C(F)(F)F)c3)c(F)c2)ccn1` [regorafenib], the “lowest phenotypically active concentration” value was found to be 3 µM.

For the compound `NC(=O)[C@@H](CCC(F)(F)F)N(Cc1ccc(-c2ncon2)cc1F)S(=O)(=O)c1ccc(Cl)cc1` [avagacestat], the “lowest phenotypically active concentration” value was found to be 9 µM.

Regarding `CCC(C)(C)C(=O)O[C@H]1C[C@@H](C)C=C2C=C[C@H](C)[C@H](CC[C@@H]3C[C@@H](O)CC(=O)O3)[C@H]21` [Simvastatin], the “lowest phenotypically active concentration” value came to 1 µM.

With `Cc1ccc(S(=O)(=O)c2ccc([N+](=O)[O-])o2)cc1`, the “lowest phenotypically active concentration” value was 9 µM.

As to `CC[C@H](CO)Nc1nc(Nc2cccc(-c3ccccn3)c2)c2ncn(C(C)C)c2n1` [(R)-DRF053 dihydrochloride], the “lowest phenotypically active concentration” value was 9 µM.

On to `COc1ccc(CCc2nc3cc(-c4c(C)noc4C)ccc3n2C[C@H](C)N2CCOCC2)cc1Cl`, for which the “lowest phenotypically active concentration” value worked out at 3 µM.

In the case of `CCN1/C(=C/C(C)=O)Sc2ccc(O)cc21`, the “lowest phenotypically active concentration” value is 9 µM.

For `CC(C)(C)n1nc(-c2ccc(Cl)cc2)c2c(N)ncnc21`, the “lowest phenotypically active concentration” value was 3 µM.

For `O=S(=O)(c1cccc2cnccc12)N1CCNCC1`, the “lowest phenotypically active concentration” value was 9 µM.

For `CC(C)c1c(C(=O)Nc2ccccc2)c(-c2ccccc2)c(-c2ccc(F)cc2)n1CC[C@@H](O)C[C@@H](O)CC(=O)O` [atorvastatin], the “lowest phenotypically active concentration” value is 3 µM.

Values taken from the supplement of paper PMC7411054.
